KB-V1 MDR tox = KB-V1 MDR subline cytotoxicity. KB-V1 MDR cells viability, CellTiter-Glo, 72 h. Potency, µM (titrated, usually from 46.1 µM), hits mostly cytotoxic. actives 3.4% (n = 400,000). AID 1347076; note: % is set by controls: 0 for no effect and ±100 for the full control effect; nearly all actives have a fitted effect of over 60% in size
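KB-V1 MDR subline cells in DMEM (phenol-red free, 10% FBS) exposed to compounds in qHTS concentration series for 72 h at 37 degrees C. Viability read by CellTiter-Glo luminescence; concentration-effect curves fitted after normalization and correction.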
HT1080 IDH1KD tx = HT-1080 IDH1 knockdown cell toxicity (counter line). actives 2% (n = 360,000). HT-1080 IDH1 knockdown viability, ATP luminescence, 48 h. Potency, µM (top dose mostly 46.1 µM), for the others: at the top dose activity, negative = toxicity, usual class: cytotoxic;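 note: 0% = DMSO wells and -100% = cell-free medium wells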
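In this qHTS, HT-1080 cells depleted of IDH1 are exposed for 48 h at 37 °C to compound titrations. Toxicity is scored from CellTiter-Glo luminescence, with DMSO as full viability and medium alone as none.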
TGFb inhibitor = blocks TGF-b signaling; HepG2 CAGA-GFP TGF-b/SMAD3 reporter, GFP fluorescence, 18 h; TGF-beta stimulated, 500 pg/mL final; actives 1.2% (n = 410,000); Potency, µM (top dose mostly 46.1 µM), inactives show at the top dose activity, negative = inhibition, hits mostly inhibitors; note: % is set by controls: 0 for no effect and ±100 for the full control effect; nearly all actives have a fitted effect of over 65% in size
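Cell-based qHTS in HEPG2 carrying a CAGA-GFP Smad reporter; compounds added before 500 pg/mL final TGF-beta, 18 h incubation at 37 degrees C, GFP fluorescence quantified per cell by imaging cytometry.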
HT1080NT lethal = kills 2HG-producing HT-1080-NT fibrosarcoma cells; HT-1080-NT fibrosarcoma viability, CellTiter-Glo ATP luminescence, 48 h; Potency, µM (doses to about 46.1 µM), without a hit: at the top dose activity, negative = less viability, usual class: cytotoxic; actives 1.6% (n = 360,000);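 note: NT is the 2HG producing partner of a matched IDH1 knockdown line; 0% = DMSO-treated cells and -100% = media-only wells without cells; nearly all actives have a fitted effect of over 55% in size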
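750 cells/well, RPMI + 5% FBS; 2 h settle, compound pin-transfer, 48 h at 37 degrees C. CellTiter-Glo 10 min RT, luminescence. Normalized to DMSO and media-only wells.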
KB-3-1 tox = KB-3-1 parental cell cytotoxicity. Potency, µM (doses to about 46.1 µM), usual class: cytotoxic. actives 1.4% (n = 400,000). KB-3-1 viability, CellTiter-Glo ATP luminescence, 72 h; note: % is set by controls: 0 for no effect and ±100 for the full control effect; nearly all actives have a fitted effect of over 60% in size
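KB-3-1 parental drug-naive adenocarcinoma cells in DMEM/10% FBS, incubated 72 h at 37 C with pin-transferred compounds across a concentration series. Viability by CellTiter-Glo luminescence; concentration-response curves fitted after normalization.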
HepG2 tox = HepG2 cytotoxicity, counter-screen for TGF-b inhibitors. HepG2 CAGA-GFP viability, ATP luminescence, 18 h. Potency, µM (highest dose often 46.1 µM), inactives show at the top dose activity change, negative = cytotoxicity, actives largely listed as cytotoxic. actives 0.76% (n = 410,000). AID 588856
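CellTiter-Glo luminescence gave cytotoxicity after 18 hours at 37 degrees C. The cells were HepG2 CAGA-GFP in 1% FBS DMEM, stimulated with 500 pg/mL TGF-beta after compound addition. %Activity was normalised to no-cell wells (complete cell-killing) and DMSO (no toxicity), and curves were fitted and classified.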
* = called active by the depositor; i = inactive; ? = inconclusive; nt = no result given. Rows were chosen to be rich in hits. Some 6.6% of all compounds tested hit in one or more screens of this group. Calls come from the whole dose curve; as a rule, active = well fitted curve in the direction sought with a large enough effect; inconclusive = small, poorly fitted or top-dose-only effect, or another doubt; inactive = no such curve, though single readings can be large; an effect the other way counts as inactive or inconclusive. Potency is the fitted concentration of half-maximal effect.

SMILES	KB-V1 MDR tox	HT1080 IDH1KD tx	TGFb inhibitor	HT1080NT lethal	KB-3-1 tox	HepG2 tox
Cc1ccc(SCc2cn3c(C)csc3n2)cc1	i	?	-9.7%	35.5µM*	i	-41.9%
O=C(NCC1OCCc2ccccc21)c1ccc(NC(=O)c2ccc(Cl)cc2)cc1 (configuration not stated)	?	?	?	20.6µM*	?	-67.2%
C/C(=N\NC(=O)c1cc(-c2cccc([N+](=O)[O-])c2)n[nH]1)c1ccccc1O	i	23.1µM*	?	?	?	-32.1%
Cc1nc(N2CCC(C)CC2)c2c(C)c(C(=O)Nc3ccc4c(c3)OCCO4)sc2n1	i	6.8%	-16.8%	4.4%	i	-25.5%
C/C(=N\Nc1nc(Cl)c(Cl)cc1Cl)c1ccc(S(=O)(=O)NCc2ccco2)cc1	11.6µM*	-29.3%	?	-2.2%	?	-11.9%
COc1cc2c(NC3CCN(C(C)C)CC3)nc(N3CCCN(C)CC3)nc2cc1OCCCN(C)C	i	nt	10µM*	nt	2.31µM*	-8.0%
CCN1CCN(CCNC(=O)c2ccc3c(c2)N(Cc2ccc(F)cc2)C(=O)/C(=C/c2ccccc2)S3)CC1	?	5.17µM*	?	6.51µM*	?	-185.4%
Cc1cccc(/C=N/NC(=O)c2cc(C)nc3ccccc23)n1	?	0.0%	31.4%	15.2%	i	-0.9%
CCOC(=O)N1CCN(C(=O)c2ccc(NS(=O)(=O)c3ccc(C)cc3)cc2)CC1	i	-0.6%	-4.1%	-6.3%	i	4.6%
Cn1ncc2c(Nc3ccc(Br)cc3)nc(Nc3ccc(Br)cc3)nc21	i	18.4µM*	11.2µM*	?	i	-189.8%
c1ccc(CN(Cc2ccccc2)C(c2ccnc3ccccc23)c2nnnn2-c2ccc3c(c2)OCCO3)cc1 (configuration not stated)	18.4µM*	-20.9%	nt	-13.8%	?	nt
Cc1ccc(NC(=O)CCc2ccc(C)o2)c(C)c1	?	-20.7%	0.2%	-6.5%	?	-0.4%
CC(C)CCNC(=O)CSCc1cnn(-c2ccccc2)c1-n1cccc1	nt	nt	0.0%	nt	nt	-26.2%
CC(Oc1ccccc1F)C(=O)Nc1ccc2ccccc2c1 (configuration not stated)	?	?	7.9%	-26.5%	11.6µM*	-8.3%
COc1ccc(Cl)cc1NS(=O)(=O)c1cccc(C(=O)NC2CC2)c1	18.4µM*	-4.0%	?	-4.2%	i	-2.7%
O=C(CSc1nncs1)Nc1ccc(N2CCCCC2)cc1	16.4µM*	-6.1%	-9.6%	6.2%	?	-5.8%
O=C(CN1C(=O)/C(=C/c2ccc(C(F)(F)F)cc2)Sc2ccccc21)NCCCN1CCOCC1	i	?	?	?	i	-53.3%
CCc1c(C)nc2ncnn2c1N1CCCC(C(=O)NCCc2ccc(OC)cc2)C1 (configuration not stated)	14.6µM*	?	0.0%	5.2%	?	-3.2%
COc1ccc(C(C)(O)c2nc(-c3ccccc3OC)cs2)cc1 (configuration not stated)	?	16.4µM*	7.6%	?	?	-23.8%
O=C(Nc1ccccn1)Nc1ccccc1Cl	i	7.9%	-3.6%	8.2%	i	-16.1%
CC1=C(C(=O)NCc2cccc(Cl)c2)C2(CCCCCC2)OC1=O	i	nt	-6.6%	nt	i	-25.7%
CC1C(=O)N2CCCc3cc(NC(=O)C(=O)NCCc4ccc(F)cc4)cc1c32 (configuration not stated)	i	20.6µM*	11.7%	18.4µM*	i	-2.7%
CCCNC(=O)C1(C)CCCN(Cc2cccc(C#N)c2)C1 (configuration not stated)	i	?	-2.7%	2.7%	i	3.2%
CCOc1ccc(-n2cc(-c3ccccc3)c3c(NCCc4ccccc4)ncnc32)cc1	nt	nt	-11.9%	nt	nt	-35.1%
CC(C)OCCCNC1=C(Cl)C(=O)c2ccccc2C1=O	i	?	?	-22.3%	i	-30.5%
SMILES	KB-V1 MDR tox	HT1080 IDH1KD tx	TGFb inhibitor	HT1080NT lethal	KB-3-1 tox	HepG2 tox
CCOC(=O)c1c(C)[nH]c(CCC(=O)NCc2ccc(OC)c(OC)c2)c1C	nt	nt	0.0%	nt	nt	1.8%
COc1ccc(/C=N/Nc2cc(C)nc(-n3nc(C)cc3C)n2)c(OC)c1	?	9.2µM*	?	?	i	1.0%
O=C(Nc1sc2c(c1C(=O)NCc1cccnc1)CCCC2)c1ccco1	23.1µM*	-12.3%	-0.3%	-23.0%	i	-23.0%
CCC(O)c1nc2ccccc2n1Cc1cc(C)ccc1C (configuration not stated)	nt	nt	-14.4%	nt	nt	1.7%
O=C(NCc1cccnc1)C(=O)NCC1OCCN1S(=O)(=O)c1ccc(Cl)cc1 (configuration not stated)	i	-3.2%	2.6%	0.0%	i	-1.4%
O=C(c1ccc(-c2ccccc2)cc1)c1ccccc1C(=O)N1CCOCC1	20.6µM*	-8.8%	-3.7%	1.8%	i	-32.1%
COc1ccc(Br)cc1C(=O)Nc1ccc(NC(=O)c2ccco2)cc1	i	8.3%	-21.3%	11.2%	i	-17.4%
O=C(CC(NC(=O)c1ccccc1)c1ccccc1)OCc1nc(-c2cccc(Cl)c2)no1 (configuration not stated)	i	nt	15.2%	nt	?	17.1%
Cc1cccc(CN2C(=O)/C(=C\c3ccc(C(=O)NCCN4CCOCC4)cc3)Sc3ccccc32)c1	?	?	?	?	i	-8.9%
O=C(NCc1ccccc1Cl)c1cc(-c2ccccc2)n[nH]1	i	nt	-9.0%	nt	i	-55.0%
CCC(C)(c1nnnn1-c1c(C)cccc1C)N(N=O)c1ccccc1Cl (configuration not stated)	18.4µM*	-1.9%	?	-0.5%	?	-14.4%
CC(=O)Nc1ccc(Nc2ncnc3c2cnn3-c2ccccc2)cc1	?	-0.6%	-12.6%	-7.9%	?	3.6%
Cc1ccc(N=Nc2ccc(O)c3ncccc23)cc1	i	1.64µM*	?	?	?	7.6%
COc1cccc(N2C(=O)C(CC(=O)Nc3ccc(Cl)cc3)N(Cc3ccc4c(c3)OCO4)C2=O)c1 (configuration not stated)	i	nt	-12.8%	nt	i	-34.4%
COc1ccc(C2=NN(C(=O)CSc3nc4ccccc4s3)C(c3ccc(F)cc3)C2)cc1 (configuration not stated)	11.6µM*	-4.6%	0.3%	-5.8%	?	-14.1%
Cc1ccccc1CN1CCc2cc([N+](=O)[O-])ccc21	?	-13.3%	-17.5%	-1.7%	i	12.6µM*
O=C(Nc1ccccn1)c1ccc(S(=O)(=O)c2ccc(Cl)cc2)cc1	7.31µM*	-4.9%	?	-1.5%	?	-2.1%
